From paper PMC7862700, “An all-to-all approach to the identification of sequence-specific readers for epigenetic DNA modifications on cytosine”

Key:
Test in all cases: DAPPL (digital affinity profiling via proximity ligation, sequencing); 10 mM Tris-HCl pH 7.5, 50 mM NaCl, 1 mM DTT, 4% glycerol, room temperature, 30 min; GST-TFs on glutathione beads, 16-mer random dsDNA library, 0.1% formaldehyde crosslink after washing; high values mean tight binding
Settings in all cases: protein: recombinant; tags: N-terminal GST; dsDNA, one strand shown
ELK1 = molecular target: T1, ELK1 (Homo sapiens, UniProt P19419 1-428)
T1 sequence: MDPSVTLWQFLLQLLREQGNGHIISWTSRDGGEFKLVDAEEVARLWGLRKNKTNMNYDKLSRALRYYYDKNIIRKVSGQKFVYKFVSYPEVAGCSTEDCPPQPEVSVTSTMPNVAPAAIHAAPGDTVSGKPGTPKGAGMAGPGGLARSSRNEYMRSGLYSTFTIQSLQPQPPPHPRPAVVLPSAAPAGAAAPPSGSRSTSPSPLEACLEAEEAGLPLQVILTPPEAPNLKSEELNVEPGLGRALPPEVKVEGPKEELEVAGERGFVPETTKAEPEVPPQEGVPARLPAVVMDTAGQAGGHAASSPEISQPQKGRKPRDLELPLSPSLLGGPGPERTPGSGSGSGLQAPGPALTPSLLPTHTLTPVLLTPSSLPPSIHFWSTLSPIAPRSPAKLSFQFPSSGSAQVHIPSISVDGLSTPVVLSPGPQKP
Summary of the method: (§1)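 Binding signal is defined as a hexamer's read frequency for one factor over its frequency for the tag-only sample. To obtain reads, GST-fused human transcription factors were expressed in yeast, captured on glutathione beads, barcoded with DNA and pooled with that sample. Pools met 200 nmole of a 16-mer random double-stranded DNA library in Tris/NaCl/DTT/glycerol buffer for 30 min at room temperature before washing, 0.1% formaldehyde crosslinking, proximity ligation (BsaI/T4 ligase, 1 h, 37 °C), PCR and Illumina NextSeq500 sequencing.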

GABPA = molecular target: T2, GABPA (Homo sapiens, UniProt Q06546 1-454)
T2 sequence: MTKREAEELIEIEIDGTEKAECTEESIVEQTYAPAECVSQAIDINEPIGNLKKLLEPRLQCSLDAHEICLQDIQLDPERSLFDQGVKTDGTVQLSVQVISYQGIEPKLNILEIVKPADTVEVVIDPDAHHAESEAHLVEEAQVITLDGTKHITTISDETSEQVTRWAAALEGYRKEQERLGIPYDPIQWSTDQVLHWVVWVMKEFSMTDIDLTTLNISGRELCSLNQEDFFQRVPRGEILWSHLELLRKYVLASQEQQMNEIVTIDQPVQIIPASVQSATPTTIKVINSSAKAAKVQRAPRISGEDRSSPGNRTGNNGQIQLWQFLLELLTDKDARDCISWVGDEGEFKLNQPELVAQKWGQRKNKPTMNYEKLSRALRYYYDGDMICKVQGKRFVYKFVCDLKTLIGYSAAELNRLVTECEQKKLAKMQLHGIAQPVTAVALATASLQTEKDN
Summary of the method: as §1

ERG = molecular target: T3, ERG (Homo sapiens, UniProt P11308 1-479)
T3 sequence: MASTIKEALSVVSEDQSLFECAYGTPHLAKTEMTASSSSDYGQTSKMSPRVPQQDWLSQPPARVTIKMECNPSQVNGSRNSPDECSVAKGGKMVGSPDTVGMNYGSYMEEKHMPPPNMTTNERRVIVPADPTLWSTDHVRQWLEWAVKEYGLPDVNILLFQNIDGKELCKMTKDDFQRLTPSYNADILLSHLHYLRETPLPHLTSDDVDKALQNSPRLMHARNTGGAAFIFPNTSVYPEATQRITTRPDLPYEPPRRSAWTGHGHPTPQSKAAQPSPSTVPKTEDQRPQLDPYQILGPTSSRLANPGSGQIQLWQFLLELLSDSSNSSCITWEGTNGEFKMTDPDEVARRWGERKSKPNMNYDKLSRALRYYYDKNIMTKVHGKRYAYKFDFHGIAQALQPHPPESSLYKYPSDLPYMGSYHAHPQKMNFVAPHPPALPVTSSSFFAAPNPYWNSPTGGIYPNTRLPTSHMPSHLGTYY
Summary of the method: as §1

ELF1 = ELF1 (Homo sapiens, UniProt P32519 1-619)
Sequence of ELF1 (P32519 whole entry): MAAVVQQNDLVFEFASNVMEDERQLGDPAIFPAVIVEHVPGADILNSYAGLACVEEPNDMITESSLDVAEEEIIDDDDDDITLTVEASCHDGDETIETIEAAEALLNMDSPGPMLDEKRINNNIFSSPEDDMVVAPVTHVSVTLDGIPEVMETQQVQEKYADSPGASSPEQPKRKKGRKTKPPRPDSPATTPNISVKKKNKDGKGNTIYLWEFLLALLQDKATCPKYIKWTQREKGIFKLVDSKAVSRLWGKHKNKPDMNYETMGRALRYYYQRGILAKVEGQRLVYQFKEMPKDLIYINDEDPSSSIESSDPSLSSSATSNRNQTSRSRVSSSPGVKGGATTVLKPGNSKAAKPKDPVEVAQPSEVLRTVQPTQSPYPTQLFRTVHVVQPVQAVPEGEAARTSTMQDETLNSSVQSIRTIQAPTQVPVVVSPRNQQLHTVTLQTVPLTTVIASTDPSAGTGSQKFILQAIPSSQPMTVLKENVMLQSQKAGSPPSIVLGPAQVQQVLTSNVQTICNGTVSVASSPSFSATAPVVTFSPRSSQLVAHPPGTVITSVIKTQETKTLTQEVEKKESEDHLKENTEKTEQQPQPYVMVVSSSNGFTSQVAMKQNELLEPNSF
Summary of the method: as §1

SPIB = SPIB (Homo sapiens, UniProt Q01892 1-262)
Sequence of SPIB (Q01892 whole entry): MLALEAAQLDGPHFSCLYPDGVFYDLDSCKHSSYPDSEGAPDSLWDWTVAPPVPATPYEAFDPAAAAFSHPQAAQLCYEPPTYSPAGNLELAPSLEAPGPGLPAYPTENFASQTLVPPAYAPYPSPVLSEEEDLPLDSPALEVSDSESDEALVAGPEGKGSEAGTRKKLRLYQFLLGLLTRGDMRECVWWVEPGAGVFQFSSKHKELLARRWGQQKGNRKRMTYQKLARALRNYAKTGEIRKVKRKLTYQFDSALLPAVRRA
Summary of the method: as §1

ELK3 = molecular target: T4, ELK3 (Homo sapiens, UniProt P41970 1-407)
T4 sequence: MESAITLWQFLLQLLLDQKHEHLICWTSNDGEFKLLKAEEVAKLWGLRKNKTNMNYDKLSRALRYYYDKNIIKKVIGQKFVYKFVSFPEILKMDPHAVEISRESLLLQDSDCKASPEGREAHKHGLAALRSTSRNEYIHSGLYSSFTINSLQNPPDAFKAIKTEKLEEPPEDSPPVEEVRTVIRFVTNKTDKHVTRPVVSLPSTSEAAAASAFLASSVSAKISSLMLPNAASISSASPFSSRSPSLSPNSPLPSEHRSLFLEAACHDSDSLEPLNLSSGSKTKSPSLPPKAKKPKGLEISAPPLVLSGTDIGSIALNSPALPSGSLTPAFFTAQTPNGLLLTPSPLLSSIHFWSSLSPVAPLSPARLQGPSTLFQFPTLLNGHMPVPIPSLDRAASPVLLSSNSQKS
Summary of the method: as §1

ELF4 = ELF4 (Homo sapiens, UniProt Q99607 1-663)
Sequence of ELF4 (Q99607 whole entry): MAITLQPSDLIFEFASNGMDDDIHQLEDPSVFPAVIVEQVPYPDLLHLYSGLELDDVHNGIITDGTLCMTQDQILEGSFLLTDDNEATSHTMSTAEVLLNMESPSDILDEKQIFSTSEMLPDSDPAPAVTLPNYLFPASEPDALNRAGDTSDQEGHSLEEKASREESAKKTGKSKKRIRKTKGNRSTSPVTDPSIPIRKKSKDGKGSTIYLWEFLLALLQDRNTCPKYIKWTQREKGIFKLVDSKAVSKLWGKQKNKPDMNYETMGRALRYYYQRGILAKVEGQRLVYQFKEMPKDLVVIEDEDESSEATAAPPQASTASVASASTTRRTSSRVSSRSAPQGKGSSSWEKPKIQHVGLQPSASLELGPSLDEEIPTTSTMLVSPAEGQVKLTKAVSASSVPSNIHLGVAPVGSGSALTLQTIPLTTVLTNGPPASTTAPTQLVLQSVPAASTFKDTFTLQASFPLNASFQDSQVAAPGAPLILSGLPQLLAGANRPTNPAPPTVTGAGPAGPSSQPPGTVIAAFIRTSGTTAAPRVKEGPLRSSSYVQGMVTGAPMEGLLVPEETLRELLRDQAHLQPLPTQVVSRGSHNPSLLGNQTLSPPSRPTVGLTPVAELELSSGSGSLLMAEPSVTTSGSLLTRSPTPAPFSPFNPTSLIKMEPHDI
Summary of the method: as §1

ELK4 = molecular target: T5, ELK4 (Homo sapiens, UniProt P28324-2 1-405)
T5 sequence: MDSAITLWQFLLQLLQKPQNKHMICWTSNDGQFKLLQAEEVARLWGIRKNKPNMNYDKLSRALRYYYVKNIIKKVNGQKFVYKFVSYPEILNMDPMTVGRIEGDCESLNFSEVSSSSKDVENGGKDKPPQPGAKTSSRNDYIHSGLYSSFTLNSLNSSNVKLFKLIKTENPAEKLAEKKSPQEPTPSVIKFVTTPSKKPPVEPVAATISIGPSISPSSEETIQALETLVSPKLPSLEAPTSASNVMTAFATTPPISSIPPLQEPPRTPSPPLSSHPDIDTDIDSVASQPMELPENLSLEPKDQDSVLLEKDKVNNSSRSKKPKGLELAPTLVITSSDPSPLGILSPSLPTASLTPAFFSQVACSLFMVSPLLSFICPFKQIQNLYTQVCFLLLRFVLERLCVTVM
Summary of the method: as §1

ELF3 = molecular target: T6, ELF3 (Homo sapiens, UniProt P78545 1-371)
T6 sequence: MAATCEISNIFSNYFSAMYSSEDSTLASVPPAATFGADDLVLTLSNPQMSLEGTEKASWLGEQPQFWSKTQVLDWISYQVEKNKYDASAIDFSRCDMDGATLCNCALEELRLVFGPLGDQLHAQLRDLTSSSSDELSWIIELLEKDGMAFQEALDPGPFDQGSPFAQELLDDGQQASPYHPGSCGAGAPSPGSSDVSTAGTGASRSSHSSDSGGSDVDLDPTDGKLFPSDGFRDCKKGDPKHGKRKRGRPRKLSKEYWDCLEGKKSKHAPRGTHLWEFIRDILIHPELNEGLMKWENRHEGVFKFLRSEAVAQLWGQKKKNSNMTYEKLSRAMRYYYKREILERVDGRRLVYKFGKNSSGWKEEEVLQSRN
Summary of the method: as §1

ETV1 = ETV1 (Homo sapiens, UniProt P50549 1-477)
Sequence of ETV1 (P50549 whole entry): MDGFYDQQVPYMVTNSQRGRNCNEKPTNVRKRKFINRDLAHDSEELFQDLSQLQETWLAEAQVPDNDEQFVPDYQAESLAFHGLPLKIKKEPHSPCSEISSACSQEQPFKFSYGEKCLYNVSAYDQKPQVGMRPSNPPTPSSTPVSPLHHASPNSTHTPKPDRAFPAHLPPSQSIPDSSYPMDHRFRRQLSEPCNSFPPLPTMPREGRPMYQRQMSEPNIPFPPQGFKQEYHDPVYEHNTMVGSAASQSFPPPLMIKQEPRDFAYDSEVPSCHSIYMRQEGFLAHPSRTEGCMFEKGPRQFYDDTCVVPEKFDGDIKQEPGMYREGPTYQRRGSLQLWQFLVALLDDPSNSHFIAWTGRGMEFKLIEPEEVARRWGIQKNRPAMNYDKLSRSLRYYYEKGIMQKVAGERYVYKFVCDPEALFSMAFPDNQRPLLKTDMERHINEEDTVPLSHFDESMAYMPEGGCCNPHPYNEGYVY
Summary of the method: as §1

ETV3L = molecular target: T7, ETV3L (Homo sapiens, UniProt Q6ZN32 1-361)
T7 sequence: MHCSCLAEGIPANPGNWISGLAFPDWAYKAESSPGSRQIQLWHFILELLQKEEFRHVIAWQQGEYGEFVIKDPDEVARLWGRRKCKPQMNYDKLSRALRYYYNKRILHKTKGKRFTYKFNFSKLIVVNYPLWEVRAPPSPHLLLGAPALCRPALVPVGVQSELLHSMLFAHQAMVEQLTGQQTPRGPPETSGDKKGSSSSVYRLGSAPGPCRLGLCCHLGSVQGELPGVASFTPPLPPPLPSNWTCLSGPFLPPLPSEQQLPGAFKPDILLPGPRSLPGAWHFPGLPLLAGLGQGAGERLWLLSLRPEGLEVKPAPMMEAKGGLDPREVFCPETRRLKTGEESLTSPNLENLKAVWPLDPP
Summary of the method: as §1

ETS2 = molecular target: T8, ETS2 (Homo sapiens, UniProt P15036 1-469)
T8 sequence: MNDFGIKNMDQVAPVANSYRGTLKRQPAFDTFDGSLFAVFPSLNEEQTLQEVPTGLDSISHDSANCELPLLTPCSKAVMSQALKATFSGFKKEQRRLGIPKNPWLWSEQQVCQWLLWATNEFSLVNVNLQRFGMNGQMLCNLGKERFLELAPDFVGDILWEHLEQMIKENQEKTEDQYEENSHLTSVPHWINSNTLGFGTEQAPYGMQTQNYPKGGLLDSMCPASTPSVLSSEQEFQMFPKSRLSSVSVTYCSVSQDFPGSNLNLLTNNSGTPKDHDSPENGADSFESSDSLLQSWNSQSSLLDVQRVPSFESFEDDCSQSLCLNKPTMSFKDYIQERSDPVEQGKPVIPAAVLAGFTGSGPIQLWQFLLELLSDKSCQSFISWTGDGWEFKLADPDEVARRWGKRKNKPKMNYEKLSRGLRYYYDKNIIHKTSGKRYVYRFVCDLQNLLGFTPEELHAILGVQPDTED
Summary of the method: as §1

SPDEF = molecular target: T9, SPDEF (Homo sapiens, UniProt O95238 1-335)
T9 sequence: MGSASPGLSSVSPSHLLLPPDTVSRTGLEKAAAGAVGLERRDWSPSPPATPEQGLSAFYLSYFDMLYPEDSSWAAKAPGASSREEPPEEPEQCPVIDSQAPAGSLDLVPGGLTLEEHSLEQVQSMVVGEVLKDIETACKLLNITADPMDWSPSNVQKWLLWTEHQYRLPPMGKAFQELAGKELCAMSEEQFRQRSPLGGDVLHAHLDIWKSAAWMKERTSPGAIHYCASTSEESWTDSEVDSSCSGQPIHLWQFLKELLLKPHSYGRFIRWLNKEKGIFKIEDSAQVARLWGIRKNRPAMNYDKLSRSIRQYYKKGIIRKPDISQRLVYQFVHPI
Summary of the method: as §1

ETV7 = molecular target: T10, ETV7 (Homo sapiens, UniProt Q9Y603 1-341)
T10 sequence: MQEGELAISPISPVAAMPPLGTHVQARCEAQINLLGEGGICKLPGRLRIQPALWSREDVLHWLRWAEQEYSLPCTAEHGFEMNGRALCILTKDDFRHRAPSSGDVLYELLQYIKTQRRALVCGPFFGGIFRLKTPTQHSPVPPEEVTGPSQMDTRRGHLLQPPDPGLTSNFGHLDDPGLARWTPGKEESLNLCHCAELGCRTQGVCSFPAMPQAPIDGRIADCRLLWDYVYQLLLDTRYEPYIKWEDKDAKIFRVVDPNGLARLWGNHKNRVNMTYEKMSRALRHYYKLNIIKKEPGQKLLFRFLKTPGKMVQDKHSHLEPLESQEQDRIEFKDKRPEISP
Summary of the method: as §1

ETV3 = molecular target: T11, ETV3 (Homo sapiens, UniProt P41162-2 1-143)
T11 sequence: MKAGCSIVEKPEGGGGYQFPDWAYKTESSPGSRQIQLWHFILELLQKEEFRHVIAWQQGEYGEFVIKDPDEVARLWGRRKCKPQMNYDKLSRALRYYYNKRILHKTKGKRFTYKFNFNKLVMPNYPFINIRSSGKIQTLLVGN
Summary of the method: as §1

ETV6 = ETV6 (Homo sapiens, UniProt P41212 1-452)
Sequence of ETV6 (P41212 whole entry): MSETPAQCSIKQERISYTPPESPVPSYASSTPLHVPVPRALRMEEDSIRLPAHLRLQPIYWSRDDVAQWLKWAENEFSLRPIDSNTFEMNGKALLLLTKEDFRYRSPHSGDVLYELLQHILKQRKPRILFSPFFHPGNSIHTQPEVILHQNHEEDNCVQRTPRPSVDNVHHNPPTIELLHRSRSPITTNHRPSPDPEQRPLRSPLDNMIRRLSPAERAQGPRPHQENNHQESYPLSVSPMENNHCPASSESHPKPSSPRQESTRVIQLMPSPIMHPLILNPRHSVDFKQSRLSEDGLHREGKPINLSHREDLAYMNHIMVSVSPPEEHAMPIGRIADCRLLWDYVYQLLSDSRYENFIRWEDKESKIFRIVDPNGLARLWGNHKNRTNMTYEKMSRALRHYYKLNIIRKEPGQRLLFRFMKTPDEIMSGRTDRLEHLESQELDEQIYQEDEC
Summary of the method: as §1

Sequence: CGCGAT
- binding signal (ELK1): 1.07 fold enrichment (6-mer frequency, TF over GST control)
- binding signal (GABPA): 1.09 fold enrichment (6-mer frequency, TF over GST control)
- binding signal (ERG): 1.09 fold enrichment (6-mer frequency, TF over GST control)
- binding signal (ELF1): 1.06 fold enrichment (6-mer frequency, TF over GST control)
- binding signal (SPIB): 1.03 fold enrichment (6-mer frequency, TF over GST control)
- binding signal (ELK3): 1.07 fold enrichment (6-mer frequency, TF over GST control)
- binding signal (ELF4): 1.07 fold enrichment (6-mer frequency, TF over GST control)
- binding signal (ELK4): 1.22 fold enrichment (6-mer frequency, TF over GST control)
- binding signal (ELF3): 1.15 fold enrichment (6-mer frequency, TF over GST control)
- binding signal (ETV1): 1.08 fold enrichment (6-mer frequency, TF over GST control)
- binding signal (ETV3L): 1.06 fold enrichment (6-mer frequency, TF over GST control)
- binding signal (ETS2): 1.07 fold enrichment (6-mer frequency, TF over GST control)
- binding signal (SPDEF): 1.05 fold enrichment (6-mer frequency, TF over GST control)
- binding signal (ETV7): 1.05 fold enrichment (6-mer frequency, TF over GST control)
- binding signal (ETV3): 1.08 fold enrichment (6-mer frequency, TF over GST control)
- binding signal (ETV6): 1.05 fold enrichment (6-mer frequency, TF over GST control)
